# From PubChem BioAssay
# Sampled rows, rich in hits. Any-hit rate of the full collection: about 21%.
# D3 antag: blocks the human D3 dopamine receptor. 360,000 tested, 2.5% active. P35462. D3R cells, DiscoveRx beta-arrestin luminescence, antagonist mode; stronger effect = lower value. max response, negative = inhibition, %; in the data active = max response below about -50%; inconclusive = no clear call, values can overlap the other calls; note: % is set by controls: 0 for no effect and ±100 for the full control effect
# Target sequence (P35462 whole entry, looked up): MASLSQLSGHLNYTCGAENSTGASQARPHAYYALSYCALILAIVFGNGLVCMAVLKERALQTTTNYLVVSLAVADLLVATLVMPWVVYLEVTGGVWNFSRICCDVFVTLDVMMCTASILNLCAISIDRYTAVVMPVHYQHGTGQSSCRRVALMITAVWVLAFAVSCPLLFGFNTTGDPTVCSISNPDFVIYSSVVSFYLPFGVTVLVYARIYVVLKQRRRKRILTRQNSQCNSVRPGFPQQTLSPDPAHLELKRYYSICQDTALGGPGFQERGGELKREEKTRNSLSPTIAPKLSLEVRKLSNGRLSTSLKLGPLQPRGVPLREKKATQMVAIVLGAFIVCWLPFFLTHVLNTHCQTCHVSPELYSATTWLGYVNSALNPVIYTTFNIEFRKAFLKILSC
#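 Cells plated overnight at 1500 cells/well, then exposed to library compounds with dopamine controls for 90 minutes at 37 degrees C. DiscoveRx reagent added for 30–60 minutes at room temperature; luminescence read, quantitative HTS format.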
# IL1B secr inh: inflammasome signaling inhibition, IL-1 beta readout | THP-1 LPS/ATP IL-1B secretion, AlphaLISA, 16 h; stronger effect = lower value | activity change, % at 57.5 µM | 360,000 tested, 4.7% active | AID 743279; in the data active = activity change below about -50%; inconclusive = mostly about -30% to -49%; note: % is set by controls: 0 for no effect and ±100 for the full control effect
#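 THP-1 cells pretreated 1 hr with compounds (up to 57.5 uM final), then stimulated with LPS (250 ng/mL final) plus ATP (1.25 mM final); secreted IL-1B measured by AlphaLISA after 16 hr, decreased signal indicating inhibition.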
# ClpP mod: qHTS Assay for Activators of ClpP | ATP-dependent Clp protease proteolytic subunit (Bacillus subtilis (strain 168)), P80244 | purified B. subtilis ClpP, FRET peptide cleavage, 20 min | Potency, µM (titrated, usually from 57.5 µM), without a hit: top-dose activity change, negative = active | 340,000 tested, 1.9% active | AID 651965, 2013; active = well fitted falling curve with a large enough effect; inconclusive = small, poorly fitted or top-dose-only effect; inactive = no such curve, though single readings can be large or run the other way; note: potency is the fitted concentration of half-maximal effect; the source files actives as falling curves though it sought activators and does not explain the sign; nearly all actives have a fitted effect of over 65% in size
# Target sequence (P80244 whole entry, looked up): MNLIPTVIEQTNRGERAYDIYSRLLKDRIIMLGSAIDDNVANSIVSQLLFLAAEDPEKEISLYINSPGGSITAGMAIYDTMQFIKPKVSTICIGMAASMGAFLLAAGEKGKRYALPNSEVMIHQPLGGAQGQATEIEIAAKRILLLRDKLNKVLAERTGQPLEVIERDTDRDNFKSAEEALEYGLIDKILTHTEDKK
#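 FRET quenching reversal measured ClpP activation: 10 microg/mL B. subtilis ClpP at pH 8 with the FRET-FV decapeptide, read at 430 nm after 320 nm excitation. The 20-min minus 0-min signal was scaled between DMSO/no-enzyme wells and ADEP (5.8 microM final).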
# DT40 TDP1 no CPT: qHTS for Inhibitors of human tyrosyl-DNA phosphodiesterase 1 (TDP1): qHTS in cells in absence of CPT | DT40 Tdp1-/- hTDP1 cells, no CPT, ATP luminescence, 48 h | Potency, µM (series often up to 46.2 µM), for the others: at the top dose activity change, negative = growth inhibition, hits mostly inhibitors | 420,000 tested, 15% active; note: potency is the fitted concentration of half-maximal effect; % is set by controls: 0 for no effect and ±100 for the full control effect; nearly all actives have a fitted effect of over 55% in size
#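 A cellular qHTS used chicken DT40 cells lacking endogenous Tdp1 but carrying stably transfected human TDP1. Compounds were applied without camptothecin, and cell growth kinetics were judged by ATP-dependent luminescence after ≥48 hr.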
# D3 ag: D3 dopamine receptor (human) agonism. D3R DiscoveRx beta-arrestin cells, luminescence, 90 min. max activation, %. 410,000 tested, 0.58% active; in the data active = max activation above about 30%; note: 0% is about no effect
#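 Cells at 1500/well, incubated overnight, then treated with pinned compounds (dopamine as control) for 90 min at 37 degrees C. DiscoveRx reagent added for 30 - 60 minutes at room temperature; luminescence read.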
# DT40 TDP1 CPT: DT40-hTDP1 cell growth loss with CPT; Potency, µM (doses to about 46.2 µM), for inactives: at the top dose activity change, negative = growth inhibition, hits mostly inhibitors; chicken DT40 Tdp1-/-;hTDP1 cells + 20 nM CPT, ATP luminescence, 48 h; 420,000 tested, 12% active; AID 686979; note: potency is the fitted concentration of half-maximal effect; % is set by controls: 0 for no effect and ±100 for the full control effect; nearly all actives have a fitted effect of over 55% in size
#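 Chicken DT40 Tdp1-/- cells complemented with human TDP1, 400 cells/well, exposed to compounds plus 20 nM camptothecin for at least 48 h at 37 C; viability read as ATP content by CellTiter-Glo luminescence.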
# Active calls of the source: *; ? = inconclusive; / = not tested or not shown; [ ] = remark or other dose. Unless noted, calls come from the whole dose curve; as a rule, active = well fitted inhibition curve with a large enough effect; inconclusive = small, poorly fitted or top-dose-only effect; inactive = flat fitted curve, though single readings scatter.
SMILES,D3 antag,IL1B secr inh,ClpP mod,DT40 TDP1 no CPT,D3 ag,DT40 TDP1 CPT
CCCOc1ccc(-c2nc(N3CCN(C)CC3)c3ccccc3n2)cc1,-59*,-20,-13%,?,-10,23µM*
Nc1ccc(-c2nc3ccc(N)cc3s2)cc1,6,-80*,/,?,-3,-12%
COc1ccc(C2/C=C\CN(C(=O)NC34CC5CC(CC(C5)C3)C4)CC(=O)N2Cc2ccc(F)cc2)cc1 (stereo not given),-17,29,-2%,?,-3,23µM*
O=C(NC1CCCCC1)C(c1ccco1)N(C(=O)c1csnn1)C1CCCC1 (stereo not given),4,0,-7%,16µM*,-2,?
CCC1Oc2ccc(C)cc2N(CC(=O)N(Cc2ccc3c(c2)OCO3)CC2CCCO2)C1=O (stereo not given),49,?,-1%,?,-3,?
O=C(O)c1ccc(NC2=C/C(=N/S(=O)(=O)c3ccccc3)c3ccccc3C2=O)cc1,-92*,-97*,/,3.7µM*,-20,2.6µM*
Cc1noc(C)c1-c1ccc(C(=O)NC2CCCCC2)c2occc12,-11,-7,-19%,15µM*,-9,16µM*
CCn1c(C)c(C(C)=O)c(N2CCN(c3ccc(F)cc3)CC2)nc1=S,16,-26,0%,-3%,1,-8%
CCCOc1ccc2c(=O)c(-c3cc(C(=O)OC)oc3C)c(C)oc2c1,18,?,0%,18µM*,0,13µM*
COc1ccc(Nc2nnc(SC(C(=O)Nc3ccc(OC)c(Cl)c3)c3ccccc3)s2)cc1 (stereo not given),-23,-10,-1%,13µM*,-15,23µM*
CCn1cc(C(c2ccccc2)C(C(C)=O)[N+](=O)[O-])c2ccccc21 (stereo not given),-17,-17,/,?,-19,?
CCN(CC(=O)NCc1cccs1)C(=O)c1cccc(S(=O)(=O)N(C)C)c1,16,11,0%,-14%,0,-7%
O=C(Nc1ccc(CN2CCCCC2)cc1)c1ccc(Br)o1,-62*,-18,0%,-2%,-15,1%
CCOC(=O)c1c(C)c(-c2ccccc2)n(CC(=O)NCCC(C)C)c1C,8,9,-2%,10µM*,1,?
Cn1ncc([N+](=O)[O-])c1C(=O)Nc1ccc(-c2nc3ccccc3[nH]2)cc1,-9,-14,-1%,18µM*,-1,?
O=C(OCC(=O)N1CCOCC1)c1ccccc1OCc1ccc(Cl)cc1,7,-17,/,?,16,11%
CCOc1ccc(NS(=O)(=O)c2ccc3c(c2)CCN3C(C)=O)cc1,0,-15,-1%,?,-31,?
O=C1CS(=O)(=O)C2(C(=O)N(Cc3ccccc3)c3ccccc32)N1c1ccccc1 (stereo not given),/,/,1%,-11%,1,-10%
COc1ccc(N2CCN(CCCNC(=O)Nc3ccccc3Cl)CC2)cc1,/,/,-6%,21µM*,-17,?
COc1cc2nc(N3CCCN(C)CC3)nc(NC3CCN(C)C3)c2cc1OC (stereo not given),/,/,4%,18µM*,/,13µM*
COc1ccc(CNC(=O)C2CCN(C(=O)c3cccc(Cl)c3)CC2)cc1,-15,3,1%,-25%,7,-19%
Fc1ccc(-c2cc(-c3nc(-c4cccc(Cl)c4)no3)[nH]n2)cc1,/,/,0%,?,-8,?
CC(c1nnc(SCC(=O)N(C)C2CCS(=O)(=O)C2)n1-c1ccccc1)N(C)C (stereo not given),7,-3,0%,-1%,1,-7%
O=C(NCc1ccccc1)C1COc2ccccc2O1 (stereo not given),15,8,1%,-8%,-5,-6%
CCN(CC)CCn1c(SCC(=O)NCCC2=CCCCC2)nc2c(sc3ccccc32)c1=O,6,-60*,/,?,-2,?
SMILES,D3 antag,IL1B secr inh,ClpP mod,DT40 TDP1 no CPT,D3 ag,DT40 TDP1 CPT
O=C(Cn1ncc2c3ccccc3n(Cc3cccc(Cl)c3)c2c1=O)NCCCN1CCCCC1,/,/,-6%,-14%,-10,-2%
COc1ccccc1C(=O)C1CCCN(C(=O)c2ccc(Cl)cc2)C1 (stereo not given),-19,10,-6%,16µM*,-5,?
CN1OC[C@@H]2CN[C@H](c3ccc(-c4ccc(C#N)cc4)cc3)C[C@@H]21,?,6,-3%,23µM*,-7,18µM*
Cc1cnc(-n2ncc(C(=O)N(C)C3CCOC3)c2C)nc1-c1ccc(F)cc1 (stereo not given),/,/,/,-10%,/,-2%[9.04 µM]
COC(=O)N1CCC[C@@]2(CCN(C(=O)Nc3cccc(C#N)c3)C2)C1,/,/,/,0.046µM*,/,?
CCOC(=O)Cn1c(=O)oc2cc(S(=O)(=O)Nc3cc(OCC)ccc3OCC)ccc21,-20,18,0%,?,1,-27%
COc1ccccc1CCC(=O)Oc1ccccc1C#N,-6,0,0%,-6%,-8,-3%
CCc1nc2c(OCc3cc(Cl)cc(Cl)c3)cccn2c1N(C)C(=O)Nc1ccccc1OC,?,0,-28%,?,-10,23µM*
CCc1nc2ccc(C(=O)N3CCN(C(=O)c4ccco4)CC3)cn2c1N(CC)CCOC,20,0,-1%,-11%,4,-5%
CC1CCN(C(=O)CN(c2ccc3c(c2)OCCO3)S(=O)(=O)c2ccccc2)CC1,7,-16,/,?,-4,-5%
Cc1ccc(C)c(N2CCN(C(=O)C(C)n3c(C)c4cnn(-c5ccccc5)c(=O)c4c3C)CC2)c1 (stereo not given),/,/,-1%,16µM*,-12,21µM*
O=S(=O)(c1ccccc1Cl)N1CCC(Cc2ccccc2)CC1,?,15,-1%,-10%,-4,-16%
CCOC(=O)[C@]12CCC=C1N(Cc1ccc3c(c1)OCO3)C(=O)[C@H](CC(=O)NCCC(C)C)C2,-29,2,2%,18µM*,-6,?
O=C(CSc1cn(Cc2cccc(F)c2)c2ccccc12)NCc1ccc(F)cc1,-9,12,2%,-6%,0,-7%
CCOc1ccc(S(=O)(=O)NN=C2CCN(C(C)=O)CC2)cc1,-16,14,0%,-15%,-5,-17%
